According to the supplement of paper PMC10849652:
Targets with a hit are over-represented here; the source holds about 8,800 in all. About 0.5% of all pairs of compound and target were hits.

Experiments:
Experiment in all cases: log2 fold change, soluble protein after heating vs DMSO (PISA); higher = thermal stabilisation; K562 lysate, 10 uM; active = over 0.2 and 3.5 SD of the protein, either way, in both replicates (recomputed)
[1] = compound: CCCS(=O)(=O)Nc1ccc(F)c(C(=O)c2c[nH]c3ncc(-c4ccc(Cl)cc4)cc23)c1F [vemurafenib]
Procedure, shortened: (§1)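 The values are log-two fold changes in thermal stability compared with solvent controls and come from duplicates. They were obtained by TMTpro 16plex LC-MS/MS, with channel sums equalised, on the supernatant after 21,000xg for 90 min. That supernatant came from crude K562 extract at 1 mg/mL protein treated with 10 μM compound for 30 min, heated for 3 min across 48°C-58°C, pooled and brought to 0.5% NP-40 at 4°C.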

[2] = compound: CCCS(=O)(=O)Nc1ccc(F)c(C(=O)c2c[nH]c3ncc(Cl)cc23)c1F
Procedure, shortened: as §1

[3] = compound: CCN(CCCOc1ccc2c(Nc3cc(CC(=O)Nc4cccc(F)c4)[nH]n3)ncnc2c1)CCOP(=O)(O)O [barasertib]
Procedure, shortened: as §1

[4] = compound: CC[C@@H]1C(=O)N(C)c2cnc(Nc3ccc(C(=O)NC4CCN(C)CC4)cc3OC)nc2N1C1CCCC1
Procedure, shortened: as §1

[5] = compound: CC[C@@H]1C(=O)N(C)c2cnc(Nc3ccc(C(=O)N[C@H]4CC[C@H](N5CCN(CC6CC6)CC5)CC4)cc3OC)nc2N1C(C)C [volasertib]
Procedure, shortened: as §1

[6] = compound: CCn1c(C(=O)N(C2CC2)C2CC2)cc2c3c(ncn3C)c(Nc3cc(C)n(C)n3)nc21
Procedure, shortened: as §1

[7] = compound: CCn1cc(-c2ccnc3[nH]c(-c4cccc(CN(C)C)c4)cc23)c(-c2ccc(NC(=O)N(C)C)cc2)n1
Procedure, shortened: as §1

[8] = compound: CN1CCC(CNc2ccc3ncc(-c4cccc(OC(F)(F)F)c4)n3n2)CC1
Procedure, shortened: as §1

[9] = compound: CN1CCN(CCOc2cc(OC3CCOCC3)c3c(Nc4c(Cl)ccc5c4OCO5)ncnc3c2)CC1 [saracatinib]
Procedure, shortened: as §1

[10] = compound: CN1CCN(c2nc(C3=C(c4c[nH]c5ccccc45)C(=O)NC3=O)c3ccccc3n2)CC1 [sotrastaurin]
Procedure, shortened: as §1

[11] = compound: CN1CC[C@H](c2c(O)cc(O)c3c(=O)cc(-c4ccccc4Cl)oc23)[C@H](O)C1 [alvocidib]
Procedure, shortened: as §1

[12] = compound: CN1CCc2c(c3ccccc3n2Cc2ccc(C(=O)NO)cc2)C1 [Tubastatin A]
Procedure, shortened: as §1

[13] = compound: CNC(=O)C1=CC=CC=C1NC2=NC(=NC=C2Cl)NC3=C(C=C(C=C3)N4CCOCC4)OC
Procedure, shortened: as §1

[14] = compound: CNC(=O)c1ccc(Nc2ncc(C(F)(F)F)c(NCc3nccnc3N(C)S(C)(=O)=O)n2)cc1 [defactinib]
Procedure, shortened: as §1

[15] = compound: CNc1nc(-c2ccc3c(N)n[nH]c3c2)cc(N2C[C@@H](C(=O)NC3CCCCC3)CC[C@H]2C)n1
Procedure, shortened: as §1

[16] = compound: COC(=O)N[C@@H](C)CNc1nccc(-c2cn(C(C)C)nc2-c2cc(Cl)cc(NS(C)(=O)=O)c2F)n1 [encorafenib]
Procedure, shortened: as §1

[17] = compound: COC(=O)[C@H](CCSC)NC(=O)C1=C(C=C(C=C1)NC[C@H](CS)N)C2=CC=CC=C2
Procedure, shortened: as §1

[18] = compound: COc1cc(Nc2ncc3c(n2)-c2ccc(Cl)cc2C(c2c(F)cccc2OC)=NC3)ccc1C(=O)O [alisertib]
Procedure, shortened: as §1

[19] = compound: COc1cc2nc(-c3cc(F)ccc3O)nc(N[C@@H]3CNC[C@H]3C(C)(C)O)c2cc1OC
Procedure, shortened: as §1

[20] = compound: COc1cc2ncnc(Nc3ccc(F)c(Cl)c3)c2cc1OCCCN1CCOCC1 [gefitinib]
Procedure, shortened: as §1

Measured: log2 fold change

HDAC10 (UniProt Q969S8)
Chain of UniProt Q969S8 (Q969S8 whole entry, looked up): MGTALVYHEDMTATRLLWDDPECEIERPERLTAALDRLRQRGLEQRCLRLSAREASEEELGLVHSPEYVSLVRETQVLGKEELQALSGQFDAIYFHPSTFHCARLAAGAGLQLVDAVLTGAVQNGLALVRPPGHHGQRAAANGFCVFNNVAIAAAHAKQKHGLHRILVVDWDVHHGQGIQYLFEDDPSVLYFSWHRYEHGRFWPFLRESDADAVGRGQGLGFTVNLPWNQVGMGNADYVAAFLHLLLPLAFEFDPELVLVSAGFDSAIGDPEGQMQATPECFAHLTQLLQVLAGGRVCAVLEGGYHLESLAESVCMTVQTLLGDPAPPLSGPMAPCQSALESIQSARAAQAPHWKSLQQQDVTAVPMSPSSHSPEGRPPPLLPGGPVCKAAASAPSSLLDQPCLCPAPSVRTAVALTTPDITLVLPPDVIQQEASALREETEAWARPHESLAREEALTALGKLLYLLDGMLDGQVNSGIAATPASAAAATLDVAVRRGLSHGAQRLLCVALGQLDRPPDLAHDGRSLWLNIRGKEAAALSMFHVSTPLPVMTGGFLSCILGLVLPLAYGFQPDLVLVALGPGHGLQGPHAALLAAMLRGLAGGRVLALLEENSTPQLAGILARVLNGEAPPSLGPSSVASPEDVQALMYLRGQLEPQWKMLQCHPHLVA
active: [12] 0.49
inactive: [1] 0.142 | [2] -0.093 | [3] 0.009 | [4] -0.052 | [5] -0.056 | [6] -0.117 | [7] -0.026 | [8] 0.02 | [9] -0.052 | [10] -0.069 | [11] 0.033 | [13] -0.075 | [14] -0.135 | [15] -0.014 | [16] 0.091 | [17] 0.08 | [18] 0.047 | [19] -0.006 | [20] 0.165

HSPA14 (UniProt Q0VDF9)
Chain of UniProt Q0VDF9 (Q0VDF9 whole entry, looked up): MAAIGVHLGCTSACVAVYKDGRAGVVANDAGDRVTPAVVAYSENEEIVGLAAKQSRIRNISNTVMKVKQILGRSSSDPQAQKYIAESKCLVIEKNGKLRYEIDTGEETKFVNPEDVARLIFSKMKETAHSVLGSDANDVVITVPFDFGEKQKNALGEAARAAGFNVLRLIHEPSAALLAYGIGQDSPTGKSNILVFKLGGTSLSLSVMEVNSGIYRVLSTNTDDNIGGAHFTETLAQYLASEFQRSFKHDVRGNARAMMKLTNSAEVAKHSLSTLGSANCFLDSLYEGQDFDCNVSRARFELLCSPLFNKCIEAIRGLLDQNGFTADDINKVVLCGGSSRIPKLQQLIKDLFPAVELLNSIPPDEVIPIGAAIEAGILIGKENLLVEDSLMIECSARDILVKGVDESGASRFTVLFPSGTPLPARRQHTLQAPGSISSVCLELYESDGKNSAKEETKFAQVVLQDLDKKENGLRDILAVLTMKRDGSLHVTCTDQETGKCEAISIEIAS
inactive: [1] 0.023 | [2] 0.011 | [3] 0.001 | [4] -0.026 | [5] -0.043 | [6] 0.013 | [7] 0.04 | [8] -0.021 | [9] 0.002 | [10] 0.039 | [11] 0.001 | [12] -0.081 | [13] 0.01 | [14] 0.012 | [15] -0.011 | [16] -0.004 | [17] 0.153 | [18] 0.028 | [19] 0 | [20] 0.02

HAUS8 (UniProt Q9BT25)
Chain of UniProt Q9BT25 (Q9BT25 whole entry, looked up): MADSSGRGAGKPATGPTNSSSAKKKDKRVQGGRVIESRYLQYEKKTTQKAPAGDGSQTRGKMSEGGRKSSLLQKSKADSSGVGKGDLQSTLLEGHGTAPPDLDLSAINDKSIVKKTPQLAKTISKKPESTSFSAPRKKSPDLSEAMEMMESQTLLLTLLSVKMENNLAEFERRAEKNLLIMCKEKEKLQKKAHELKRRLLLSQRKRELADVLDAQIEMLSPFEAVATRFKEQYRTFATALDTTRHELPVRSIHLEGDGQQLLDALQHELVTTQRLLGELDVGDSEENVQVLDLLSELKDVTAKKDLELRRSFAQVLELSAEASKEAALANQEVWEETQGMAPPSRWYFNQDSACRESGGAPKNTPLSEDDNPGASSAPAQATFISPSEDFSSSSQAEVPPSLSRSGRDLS
inactive: [1] -0.042 | [2] 0.04 | [3] -0.05 | [4] -0.049 | [5] 0.037 | [6] -0.005 | [7] -0.048 | [8] 0.029 | [9] 0.031 | [10] -0.001 | [11] 0.067 | [12] -0.173 | [13] -0.012 | [14] -0.06 | [15] 0.064 | [16] 0.063 | [17] -0.004 | [18] -0.063 | [19] -0.075 | [20] -0.031

GSTM4 (UniProt Q03013)
inactive: [1] 0.055 | [2] 0.034 | [3] -0.044 | [4] 0.024 | [5] 0.03 | [6] 0.009 | [7] -0.114 | [8] 0.038 | [9] -0.13 | [10] -0.05 | [11] 0.006 | [12] -0.012 | [13] 0.029 | [14] 0.006 | [15] 0.077 | [16] -0.117 | [17] 0.095 | [18] 0.03 | [19] 0.002 | [20] 0.075

GOLGA1 (UniProt Q92805)
Chain of UniProt Q92805 (Q92805 whole entry, looked up): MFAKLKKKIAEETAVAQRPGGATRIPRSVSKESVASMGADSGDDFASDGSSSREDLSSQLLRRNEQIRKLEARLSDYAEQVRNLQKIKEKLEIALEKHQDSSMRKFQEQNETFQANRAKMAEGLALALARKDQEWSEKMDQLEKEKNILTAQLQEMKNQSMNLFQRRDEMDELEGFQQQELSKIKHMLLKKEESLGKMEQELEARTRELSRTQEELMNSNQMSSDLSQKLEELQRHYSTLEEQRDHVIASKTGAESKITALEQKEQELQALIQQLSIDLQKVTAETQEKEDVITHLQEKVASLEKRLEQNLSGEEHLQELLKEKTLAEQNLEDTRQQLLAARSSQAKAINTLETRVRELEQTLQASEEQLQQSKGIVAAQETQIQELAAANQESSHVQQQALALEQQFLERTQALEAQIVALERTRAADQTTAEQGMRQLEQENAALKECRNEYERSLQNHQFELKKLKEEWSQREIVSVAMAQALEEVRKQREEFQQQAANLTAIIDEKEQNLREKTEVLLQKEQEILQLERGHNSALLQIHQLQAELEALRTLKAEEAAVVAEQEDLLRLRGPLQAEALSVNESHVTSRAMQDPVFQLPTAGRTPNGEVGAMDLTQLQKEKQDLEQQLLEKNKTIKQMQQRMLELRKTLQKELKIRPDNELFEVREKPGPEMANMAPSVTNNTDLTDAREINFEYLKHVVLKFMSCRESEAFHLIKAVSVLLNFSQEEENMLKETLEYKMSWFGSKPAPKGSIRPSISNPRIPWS
inactive: [1] 0.081 | [2] 0.086 | [3] 0 | [4] 0.007 | [5] 0.121 | [6] -0.061 | [7] -0.019 | [8] -0.04 | [9] -0.031 | [10] 0.071 | [11] -0.027 | [12] 0.051 | [13] 0.035 | [14] -0.017 | [15] 0.011 | [16] 0.028 | [17] -0.093 | [18] -0.017 | [19] -0.18 | [20] -0.024

HADHB (UniProt P55084)
Chain of UniProt P55084 (P55084 whole entry, looked up): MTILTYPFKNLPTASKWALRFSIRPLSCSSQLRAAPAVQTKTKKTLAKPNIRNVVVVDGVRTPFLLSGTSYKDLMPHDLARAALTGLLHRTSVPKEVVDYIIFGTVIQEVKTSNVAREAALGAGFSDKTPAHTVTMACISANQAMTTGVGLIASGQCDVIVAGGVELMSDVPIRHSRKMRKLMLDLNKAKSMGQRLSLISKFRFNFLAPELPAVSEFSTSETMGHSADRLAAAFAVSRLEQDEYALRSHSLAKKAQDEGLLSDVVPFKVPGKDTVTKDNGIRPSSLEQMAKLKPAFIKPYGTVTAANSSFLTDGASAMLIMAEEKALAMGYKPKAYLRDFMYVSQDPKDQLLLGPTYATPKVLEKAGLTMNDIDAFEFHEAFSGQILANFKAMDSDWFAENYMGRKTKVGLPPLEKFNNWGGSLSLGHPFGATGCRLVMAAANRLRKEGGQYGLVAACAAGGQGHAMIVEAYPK
inactive: [1] -0.019 | [2] -0.004 | [3] -0.124 | [4] 0.047 | [5] 0.099 | [6] -0.005 | [7] -0.001 | [8] 0.074 | [9] 0.012 | [10] -0.069 | [11] -0.046 | [12] 0.033 | [13] 0.081 | [14] -0.065 | [15] -0.03 | [16] -0.058 | [17] 0.072 | [18] -0.019 | [19] -0.019 | [20] 0.022

HNRNPD isoform 3 (UniProt Q14103)
Chain of UniProt Q14103 (Q14103 whole entry, looked up): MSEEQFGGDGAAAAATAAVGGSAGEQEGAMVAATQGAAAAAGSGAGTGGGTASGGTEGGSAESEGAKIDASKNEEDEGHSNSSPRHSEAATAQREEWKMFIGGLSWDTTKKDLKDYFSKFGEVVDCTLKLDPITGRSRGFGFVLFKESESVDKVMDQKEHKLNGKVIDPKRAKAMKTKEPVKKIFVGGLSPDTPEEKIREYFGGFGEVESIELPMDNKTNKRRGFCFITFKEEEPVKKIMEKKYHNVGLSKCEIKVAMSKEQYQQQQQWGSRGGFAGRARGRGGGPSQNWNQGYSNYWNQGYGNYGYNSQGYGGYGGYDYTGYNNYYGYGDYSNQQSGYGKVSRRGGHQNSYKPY
inactive: [1] 0.024 | [2] -0.028 | [3] -0.033 | [4] 0.128 | [5] 0.014 | [6] 0.077 | [7] -0.077 | [8] -0.023 | [9] 0.048 | [10] -0.066 | [11] 0.017 | [12] 0.008 | [13] 0.004 | [14] 0.117 | [15] 0.146 | [16] 0.036 | [17] 0.016 | [18] 0.024 | [19] 0.001 | [20] 0.113

KDM5C (UniProt P41229)
inactive: [1] 0.001 | [2] 0.036 | [3] 0.096 | [4] -0.031 | [5] 0.004 | [6] -0.001 | [7] -0.028 | [8] -0.059 | [9] 0.008 | [10] 0.019 | [11] -0.02 | [12] -0.115 | [13] 0.059 | [14] -0.009 | [15] 0.04 | [16] -0.018 | [17] 0.176 | [18] -0.01 | [19] 0.09 | [20] -0.013

GRK6 isoform 2 (UniProt P43250)
Chain of UniProt P43250 (P43250 whole entry, looked up): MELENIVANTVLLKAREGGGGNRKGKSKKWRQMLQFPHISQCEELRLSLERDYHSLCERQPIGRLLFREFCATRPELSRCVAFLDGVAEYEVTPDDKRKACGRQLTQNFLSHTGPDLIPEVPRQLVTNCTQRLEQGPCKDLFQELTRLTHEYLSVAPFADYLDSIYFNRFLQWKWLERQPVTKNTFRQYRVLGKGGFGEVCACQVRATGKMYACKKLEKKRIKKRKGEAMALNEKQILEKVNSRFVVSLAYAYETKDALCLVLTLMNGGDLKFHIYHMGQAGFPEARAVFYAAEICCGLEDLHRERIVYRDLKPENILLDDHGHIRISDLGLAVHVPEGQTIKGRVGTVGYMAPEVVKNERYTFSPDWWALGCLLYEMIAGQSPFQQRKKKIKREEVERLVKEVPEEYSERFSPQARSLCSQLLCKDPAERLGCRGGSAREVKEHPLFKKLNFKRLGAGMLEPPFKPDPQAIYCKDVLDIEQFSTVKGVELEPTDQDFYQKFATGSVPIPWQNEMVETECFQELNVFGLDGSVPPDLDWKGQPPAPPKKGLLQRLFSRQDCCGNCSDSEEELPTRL
active: [8] 0.614
inactive: [1] 0.102 | [2] 0.046 | [3] 0.042 | [4] 0.11 | [5] 0.006 | [6] -0.032 | [7] -0.136 | [9] -0.056 | [10] -0.001 | [11] -0.05 | [12] 0.074 | [13] 0.007 | [14] 0.034 | [15] 0.148 | [16] -0.082 | [17] 0.043 | [18] -0.04 | [19] -0.015 | [20] 0.064

HDAC3 (UniProt O15379)
Chain of UniProt O15379 (O15379 whole entry, looked up): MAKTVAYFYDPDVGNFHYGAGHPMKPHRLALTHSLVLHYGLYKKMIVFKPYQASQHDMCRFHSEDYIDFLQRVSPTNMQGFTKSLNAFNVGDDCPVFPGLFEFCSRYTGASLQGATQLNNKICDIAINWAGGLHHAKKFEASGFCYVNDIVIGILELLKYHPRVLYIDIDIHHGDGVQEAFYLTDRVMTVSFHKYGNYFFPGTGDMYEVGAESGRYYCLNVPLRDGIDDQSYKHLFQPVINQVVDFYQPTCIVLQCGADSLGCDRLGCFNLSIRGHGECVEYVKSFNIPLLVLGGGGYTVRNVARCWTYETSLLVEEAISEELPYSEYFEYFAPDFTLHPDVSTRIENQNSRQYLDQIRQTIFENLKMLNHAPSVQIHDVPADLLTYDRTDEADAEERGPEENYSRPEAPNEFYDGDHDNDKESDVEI
inactive: [1] 0.035 | [2] 0.026 | [3] -0.038 | [4] -0.023 | [5] -0.003 | [6] 0.001 | [7] 0.023 | [8] 0.052 | [9] -0.04 | [10] -0.006 | [11] 0.005 | [12] -0.039 | [13] 0.013 | [14] -0.023 | [15] 0.069 | [16] 0.008 | [17] -0.057 | [18] 0.02 | [19] -0.015 | [20] 0.014

GPX4 (UniProt P36969)
Chain of UniProt P36969 (P36969 whole entry, looked up): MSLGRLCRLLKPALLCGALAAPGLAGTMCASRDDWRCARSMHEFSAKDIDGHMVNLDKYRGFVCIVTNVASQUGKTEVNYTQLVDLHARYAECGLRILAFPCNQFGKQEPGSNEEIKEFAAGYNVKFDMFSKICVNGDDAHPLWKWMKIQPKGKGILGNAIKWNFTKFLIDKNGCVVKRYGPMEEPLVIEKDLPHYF
inactive: [1] -0.003 | [2] 0.025 | [3] -0.002 | [4] -0.068 | [5] -0.038 | [6] 0.013 | [7] 0.027 | [8] -0.079 | [9] 0.02 | [10] 0.012 | [11] 0.031 | [12] -0.099 | [13] -0.006 | [14] 0.048 | [15] -0.051 | [16] 0.004 | [17] -0.023 | [18] 0.041 | [19] 0 | [20] 0.016

HMBOX1 isoform 5 (UniProt Q6NT76)
Chain of UniProt Q6NT76 (Q6NT76 whole entry, looked up): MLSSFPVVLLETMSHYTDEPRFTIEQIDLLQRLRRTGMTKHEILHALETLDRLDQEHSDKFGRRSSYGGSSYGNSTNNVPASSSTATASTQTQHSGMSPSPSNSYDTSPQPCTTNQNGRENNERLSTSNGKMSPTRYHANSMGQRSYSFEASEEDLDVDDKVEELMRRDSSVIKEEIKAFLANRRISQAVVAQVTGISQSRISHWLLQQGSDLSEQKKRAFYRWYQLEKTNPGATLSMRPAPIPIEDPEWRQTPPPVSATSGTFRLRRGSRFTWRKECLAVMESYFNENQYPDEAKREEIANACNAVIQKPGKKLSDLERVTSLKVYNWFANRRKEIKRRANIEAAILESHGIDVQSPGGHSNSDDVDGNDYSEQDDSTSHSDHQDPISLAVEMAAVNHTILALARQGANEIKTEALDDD
inactive: [1] 0.028 | [2] -0.086 | [3] -0.001 | [4] 0.122 | [5] -0.059 | [6] -0.038 | [7] -0.043 | [8] -0.071 | [9] -0.003 | [10] -0.013 | [11] -0.078 | [12] -0.003 | [13] -0.005 | [14] 0.012 | [15] 0.066 | [16] -0.037 | [17] -0.016 | [18] -0.156 | [19] 0.02 | [20] -0.091
